Experiment [1] concerns the target mouse Estrogen Receptor alpha (Era), Esr1 (gene 13982) (UniProt P19785). Put plainly: NVS_NR_mERa: NovaScreen (NVS) Nuclear Receptor Binding Assay for mouse Estrogen Receptor alpha (Era) (AID 2283378).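 Further: hit means loss of bound radioligand signal relative to DMSO.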 In a few lines: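 Filter scintillation counts of bound radioligand, measured 18 h post-dose, gave the readout; decreased signal relative to DMSO controls indicated displacement from mouse Era. Primary screen ran in duplicate at 25 uM; active chemicals were retested across concentrations.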

Experiment [2] concerns the target Estrogen receptor beta (Homo sapiens) (UniProt Q92731). In words: OT_ER_ERbERb_1440: Odyssey Thera (OT) 24-hour HEK293T Protein-Complementation Assay for Estrogen Receptor-beta/-beta Homodimer (AID 2283380).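 Further: scored as signal increase over DMSO baseline for both agonists and antagonists.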 In a few lines:
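HEK293T cells stably expressing ER beta LBD (aa 310-547) homodimer fragment-complementation reporter, dosed 24 h. Cells formaldehyde-fixed, Draq5-stained; gain in nuclear (agonist) or nuclear plus cytoplasmic (antagonist) fluorescence versus DMSO read by laser scanning cytometry.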

Experiment [3] has as its target Estrogen receptor (Homo sapiens) (UniProt P03372). In words: OT_ERa_GFPERaERE_0480: Odyssey Thera (OT) 8-hour HeLa Transcription Induction Assay for Estrogen Receptor (AID 2283381; active means hit-call score of the fitted dose curve at least 0.9, where 1 is the maximum; inactive means score below 0.9). In a few lines: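 Fluorescence microscopy with high-content image analysis measures ERE-driven GFP induction in HeLa cells at 8 h post-dose. Increases fitted against DMSO baseline.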
The target is the same in experiment [4]. Put plainly: OT_ERa_GFPERaERE_0120: Odyssey Thera (OT) 2-hour HeLa Transcription Induction Assay for Estrogen Receptor (AID 2283382). In a few lines: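 Fluorescence-microscopy images of the GFP-ERα/ERE reporter, scored by high-content image algorithms, give the readout. HeLa exposure lasted 2 h, and only signal increase over DMSO was fitted.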
Experiment [5] has as its target Retinoic acid receptor RXR-alpha (Homo sapiens) (UniProt P19793). Put plainly: OT_NURR1_NURR1RXRa_0480: Odyssey Thera (OT) 8-hour HEK293T Protein Complementation Assay for Nurr1/retinoid X receptor (RXR) (AID 2283385). The procedure, abridged:
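Interaction of Nurr1 with RXRα read as reconstituted reporter fluorescence in a HEK293T fragment-complementation system, 8 h post-treatment; increase over DMSO baseline analysed.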

For experiment [6] the target is unchanged. In words: OT_NURR1_NURR1RXRa_1440: Odyssey Thera (OT) 24-hour HEK293T Protein Complementation Assay for Nurr1/retinoid X receptor (RXR) (AID 2283386). In a few lines: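 Gain in fluorescence, fitted relative to DMSO, reflects Nurr1–RXRα association in HEK293T cells after 24 h dosing. Bait and prey are each linked to a reporter-protein fragment that reassembles on interaction.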

In experiment [7] the target is Peroxisome proliferator-activated receptor gamma (Homo sapiens) (UniProt P37231). Put plainly: OT_PPARg_PPARgSRC1_0480: Odyssey Thera (OT) 8-hour Protein-Complementation Assay for Peroxisome Proliferator-activated Receptor Gamma / SRC-1 Co-activator (AID 2283387).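 Further: nuclear to cytoplasmic split Venus YFP fluorescence ratio reporting PPARg SRC-1 interaction.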 The procedure, abridged: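 Split-YFP (IFP1/IFP2) PPARg/SRC-1 reporter, HEK293T, 37 °C, 5% CO2; 8 h compound; formaldehyde fix + Draq5; high-content imaging, N/C ratio, ≥350 cells/image, positive direction vs DMSO.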

Experiment [8] addresses Bile acid receptor (Homo sapiens) (UniProt Q96RI1). In words: OT_FXR_FXRSRC1_0480: Odyssey Thera (OT) 8-hour HEK293T Protein-Complementation Assay for Farnesoid X receptor/SRC-1 Co-activator (AID 2283383). The procedure, abridged:
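Binding of FXR to coactivator SRC-1 was read as fluorescence from a reconstituted split reporter in HEK293T cells, 8 h after chemical addition. Only increases in signal versus DMSO were fit.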

The target is the same in experiment [9]. In words: OT_FXR_FXRSRC1_1440: Odyssey Thera (OT) 24-hour HEK293T Protein-Complementation Assay for Farnesoid X receptor/SRC-1 Co-activator (AID 2283384). The procedure, abridged:
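Protein-fragment complementation: FXR and SRC-1 fused to reporter fragments that reassemble on interaction, read by fluorescence intensity. Human HEK293T cells measured 24 h post-dose; positive-direction fit versus DMSO.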

Results filed as inconclusive are left out. Calls of active or inactive are those of the source. How the source made its calls, unless noted: active means hit-call score of the fitted dose curve at least 0.9, where 1 is the maximum; inconclusive means response in the unintended direction; inactive means score below 0.9.

Chain of Retinoic acid receptor RXR-alpha (Homo sapiens) (P19793 whole entry, looked up, the tested form may be a part): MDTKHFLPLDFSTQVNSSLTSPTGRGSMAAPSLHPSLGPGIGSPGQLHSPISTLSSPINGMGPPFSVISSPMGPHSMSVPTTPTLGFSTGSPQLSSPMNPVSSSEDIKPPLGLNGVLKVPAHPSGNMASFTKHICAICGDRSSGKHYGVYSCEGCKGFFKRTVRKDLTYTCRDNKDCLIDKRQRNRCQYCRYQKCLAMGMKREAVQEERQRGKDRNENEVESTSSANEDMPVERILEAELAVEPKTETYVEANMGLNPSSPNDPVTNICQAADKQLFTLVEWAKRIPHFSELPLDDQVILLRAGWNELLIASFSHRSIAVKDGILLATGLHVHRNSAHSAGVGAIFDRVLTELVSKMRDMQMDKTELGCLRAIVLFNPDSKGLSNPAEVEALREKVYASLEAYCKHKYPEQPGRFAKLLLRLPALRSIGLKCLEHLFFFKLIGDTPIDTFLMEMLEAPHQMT
Chain of mouse Estrogen Receptor alpha (Era), Esr1 (gene 13982) (P19785 whole entry, looked up): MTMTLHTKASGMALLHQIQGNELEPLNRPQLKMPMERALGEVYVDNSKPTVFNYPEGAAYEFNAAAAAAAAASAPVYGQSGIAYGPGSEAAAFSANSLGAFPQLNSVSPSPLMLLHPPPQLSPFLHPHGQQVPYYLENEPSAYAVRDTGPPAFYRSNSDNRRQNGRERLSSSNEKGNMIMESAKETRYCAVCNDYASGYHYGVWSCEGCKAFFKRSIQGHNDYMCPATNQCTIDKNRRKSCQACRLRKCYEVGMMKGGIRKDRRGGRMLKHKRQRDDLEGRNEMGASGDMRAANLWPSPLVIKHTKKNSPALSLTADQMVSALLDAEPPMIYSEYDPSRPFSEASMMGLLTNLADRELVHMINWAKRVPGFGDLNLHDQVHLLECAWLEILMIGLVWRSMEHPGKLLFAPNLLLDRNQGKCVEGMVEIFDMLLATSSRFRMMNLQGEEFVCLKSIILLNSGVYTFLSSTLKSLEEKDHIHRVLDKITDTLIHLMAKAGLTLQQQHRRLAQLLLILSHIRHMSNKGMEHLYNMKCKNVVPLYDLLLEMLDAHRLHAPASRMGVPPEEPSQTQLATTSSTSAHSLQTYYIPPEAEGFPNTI
Chain of Peroxisome proliferator-activated receptor gamma (Homo sapiens) (P37231 whole entry, looked up): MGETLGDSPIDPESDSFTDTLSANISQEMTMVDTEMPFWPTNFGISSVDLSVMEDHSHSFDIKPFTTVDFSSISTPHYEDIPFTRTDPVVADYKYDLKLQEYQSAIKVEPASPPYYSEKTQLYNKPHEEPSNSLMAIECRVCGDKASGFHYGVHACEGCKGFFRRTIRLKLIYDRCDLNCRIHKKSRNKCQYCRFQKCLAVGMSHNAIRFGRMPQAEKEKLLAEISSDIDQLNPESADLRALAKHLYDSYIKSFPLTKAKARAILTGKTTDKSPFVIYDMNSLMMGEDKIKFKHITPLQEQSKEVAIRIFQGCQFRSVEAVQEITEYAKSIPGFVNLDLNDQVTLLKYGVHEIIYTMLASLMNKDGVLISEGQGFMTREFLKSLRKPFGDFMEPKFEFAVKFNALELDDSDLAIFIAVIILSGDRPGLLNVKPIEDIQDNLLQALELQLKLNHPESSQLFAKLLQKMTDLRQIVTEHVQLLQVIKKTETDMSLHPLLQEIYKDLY
Chain of Estrogen receptor (Homo sapiens) (P03372 whole entry, looked up): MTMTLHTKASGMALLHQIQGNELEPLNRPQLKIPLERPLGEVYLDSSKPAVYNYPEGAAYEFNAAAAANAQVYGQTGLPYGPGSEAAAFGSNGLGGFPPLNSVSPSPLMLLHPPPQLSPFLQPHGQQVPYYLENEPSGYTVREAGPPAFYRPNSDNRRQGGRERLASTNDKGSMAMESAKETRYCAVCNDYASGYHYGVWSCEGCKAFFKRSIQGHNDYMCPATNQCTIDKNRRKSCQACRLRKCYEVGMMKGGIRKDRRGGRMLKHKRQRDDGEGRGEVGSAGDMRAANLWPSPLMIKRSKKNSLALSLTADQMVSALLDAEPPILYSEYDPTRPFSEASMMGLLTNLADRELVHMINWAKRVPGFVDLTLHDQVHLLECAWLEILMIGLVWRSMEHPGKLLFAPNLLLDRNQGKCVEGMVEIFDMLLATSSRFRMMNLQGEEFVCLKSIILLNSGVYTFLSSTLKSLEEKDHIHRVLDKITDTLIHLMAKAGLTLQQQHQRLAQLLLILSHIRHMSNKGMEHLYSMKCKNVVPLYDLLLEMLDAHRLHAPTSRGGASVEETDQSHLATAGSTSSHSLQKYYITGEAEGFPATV
Chain of Estrogen receptor beta (Homo sapiens) (Q92731 whole entry, looked up, the tested form may be a part): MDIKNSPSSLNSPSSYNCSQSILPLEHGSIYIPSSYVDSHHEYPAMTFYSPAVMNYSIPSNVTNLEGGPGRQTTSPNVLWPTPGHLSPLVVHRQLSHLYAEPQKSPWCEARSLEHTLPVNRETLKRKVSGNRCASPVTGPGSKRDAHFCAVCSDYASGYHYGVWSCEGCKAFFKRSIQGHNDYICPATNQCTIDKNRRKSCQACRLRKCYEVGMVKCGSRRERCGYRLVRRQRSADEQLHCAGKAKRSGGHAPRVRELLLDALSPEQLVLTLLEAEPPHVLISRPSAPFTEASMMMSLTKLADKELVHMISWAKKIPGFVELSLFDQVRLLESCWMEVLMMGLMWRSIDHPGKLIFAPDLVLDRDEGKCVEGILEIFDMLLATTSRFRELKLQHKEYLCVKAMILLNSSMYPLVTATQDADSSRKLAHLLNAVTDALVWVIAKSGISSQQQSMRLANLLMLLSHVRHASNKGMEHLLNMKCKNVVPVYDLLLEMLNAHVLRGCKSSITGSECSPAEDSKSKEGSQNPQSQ
Chain of Bile acid receptor (Homo sapiens) (Q96RI1 whole entry, looked up): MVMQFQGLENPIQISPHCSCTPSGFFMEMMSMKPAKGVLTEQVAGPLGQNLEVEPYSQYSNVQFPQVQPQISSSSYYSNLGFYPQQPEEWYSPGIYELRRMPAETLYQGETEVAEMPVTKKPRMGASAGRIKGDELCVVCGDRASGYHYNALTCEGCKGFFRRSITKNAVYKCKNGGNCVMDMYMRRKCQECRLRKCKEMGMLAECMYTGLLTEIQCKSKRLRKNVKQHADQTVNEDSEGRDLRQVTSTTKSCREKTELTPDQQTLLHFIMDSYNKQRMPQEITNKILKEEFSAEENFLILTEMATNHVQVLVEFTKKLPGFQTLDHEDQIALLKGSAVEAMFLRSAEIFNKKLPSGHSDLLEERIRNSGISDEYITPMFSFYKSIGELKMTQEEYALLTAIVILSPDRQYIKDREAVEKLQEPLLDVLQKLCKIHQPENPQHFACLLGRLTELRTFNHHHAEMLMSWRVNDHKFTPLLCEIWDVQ

As to `CC(C)c1ccc2c(c1)CC[C@H]1[C@](C)(CN)CCC[C@]21C`, the compound was called inactive in experiment [1].
On the same count and under the same terms, to `CCC(Cc1ccccc1)(C(=O)c1ccc(N2CCOCC2)cc1)N(C)C` (centres undefined) belongs “inactive”.
Still for that read-out and setting: as for `CCOC(=O)N1CCC(=C2c3ccc(Cl)cc3CCc3cccnc32)CC1`, the entry is “inactive”.
`C=CC(C)(CCC=C(C)C)OC(=O)CC(C)C` (centres undefined): the result in [1] was inactive.
Same read-out and setting: as for `Cc1cccc(N(C)C(=S)Oc2ccc3ccccc3c2)c1`, the entry is “inactive”; as for `[Cl][Bi]([Cl])([c]1ccccc1)([c]1ccccc1)[c]1ccccc1`, “inactive”.
Same read-out and setting: to `S=C(NC1CCCCC1)NC1CCCCC1` belongs “inactive”.
Regarding `CN(C)c1ccc(N=Nc2ccccc2C(=O)O)cc1`, the compound was classed as inactive in experiment [1], in experiment [2], in [3], in experiment [4], in [5] and in [6]. Also, in experiment [7], the outcome was inactive.
Broadly, the AC50 is the midpoint of the concentration-response curve, whichever way the signal moves. For `CCC(=O)Oc1ccc(/C(CC)=C(\CC)c2ccc(OC(=O)CC)cc2)cc1`, in [1], the AC50 was 0.0132 µM (active).
The same measure, in the same setting: as for `COc1ccc(C(Cl)=C(c2ccc(OC)cc2)c2ccc(OC)cc2)cc1`, the figure is 4.88 µM (active).
On the same count and under the same terms, to `O=C(c1ccc(O)cc1)c1ccc(O)cc1O` belongs 1.29 µM (active).
With `CC(C)(c1cc(Br)c(OCCO)c(Br)c1)c1cc(Br)c(OCCO)c(Br)c1`, the outcome in [1] was inactive.
Turning to `O=C(O)CCCC[C@@H]1SC[C@@H]2NC(=O)N[C@@H]21`, the compound was classed as inactive in experiment [1], in [2], in [3], in [4], in experiment [5] and in [6]. In experiment [7], the call was inactive.
Consider `CC(=O)[C@H]1[C@H](C#N)C[C@H]2[C@@H]3CC=C4C[C@@H](O)CC[C@]4(C)[C@H]3CC[C@@]21C`, for which the half-maximal activity concentration (AC50) in [1] was 4.26 µM (active). Moreover, the outcome in experiment [2], in [3], in experiment [4], in experiment [8], in [9] and in [6] was inactive. Besides, the compound was called inactive in [7].
Take `O=C(O)c1ccccc1Nc1cccc(C(F)(F)F)c1`: the compound was classed as inactive in [1].

The values above are taken from PubChem BioAssay (EPA / NIEHS).
